For 19 compounds, Potency results are on record in PubChem BioAssay AID624331 (National Center for Advancing Translational Sciences (NCATS), 2012).

Records with an inconclusive call do not appear. A call without a number means that no potency is given here. Calls of active or inactive are those of the source. Calls come from the whole dose curve; as a rule, active = well fitted activation curve with a large enough effect; inconclusive = small, poorly fitted or top-dose-only effect; inactive = no such curve, though single readings can be large or run the other way.

The assay can be described thus: qHTS assay for re-activators of p53 using a Luc reporter: Hit Validation with no p53 Expressed. The essentials:
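Counter-screen of primary hits in a cell line not transfected with p53, in Opti-MEM with 10% FBS; compounds at several concentrations (10 mM stock, 1:5; top 46.1 µM in well), 24 h at 37 deg C, 5% CO2. Luminescence read after 10 min with Amplite reagent.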
Potency is the fitted concentration of half-maximal effect.

As for `CCN(CC)C(=O)CNC(=S)N(CCCN1CCOCC1)Cc1cccs1`, the Potency result was “inactive”.
In the case of `Cc1cc(/C=C2/C(=O)NN(c3ccccc3)C2=O)c(C)n1-c1cccc(O)c1`, the Potency entry is “inactive”.
Take `c1ccc(COc2ccc(OCCOCCn3cncn3)cc2)cc1`: the Potency was 1300 nM (active).
Regarding `Cc1ccc(/C=N/NC(=O)c2cccs2)s1`, the Potency entry is “inactive”.
For `COc1ccc(-c2coc3cc(O[C@@H]4O[C@H](CO)[C@@H](O)[C@H](O)[C@H]4O)ccc3c2=O)cc1`, the Potency result is “inactive”.
In the case of `Fc1ccccc1OCCSc1nnnn1-c1ccccc1`, the Potency result was “inactive”.
In the case of `Cc1cc(C(=O)Cn2nnc3ccccc3c2=O)c(C)n1Cc1cccs1`, the Potency result was “inactive”.
With `COc1cccc(C(=O)Nc2ccc(NC(=O)C(C)(C)C)cn2)c1`, the Potency is 461 nM (active).
The same measure for `C1=C(CCNc2ncnc3nc[nH]c23)CCCC1`: “inactive”; for `O=C(COc1ccc(F)cc1Cl)NC1CCCCCC1`: “inactive”; for `CN(C(=O)NC(=O)C1=C(N2CCOCC2)/C(=C/c2ccccc2)CC1)S(C)(=O)=O`: “inactive”.
In the case of `CC(=O)Nc1ccc(Nc2cc(C)nc3c(-c4ccccc4)cnn23)cc1`, the Potency entry was “inactive”.
In the case of `O=C(NC1CCCCC1)c1ccc(-c2ccccc2F)o1`, the Potency entry was “inactive”.
For `OCCNc1nc(NCc2ccccc2)c2ccccc2n1`, the Potency entry is “inactive”.
In the case of `Cc1ccc(OCCCNCCO)c(Br)c1` it was “inactive”; in that of `Cc1ccsc1/C=C1\CCc2ccccc2C1=O`, “inactive”.
In the case of `c1ccc2c(c1)CCN(c1nc3cc4c(cc3s1)OCO4)C2`, the Potency entry was “inactive”.
In the case of `Cc1cc(C)cc(NC(=O)CSc2nnc(-c3ccccc3C)o2)c1`, the Potency entry is “inactive”.
Turning to `O=c1nc2sc3ccccc3n2c(=O)n1-c1cccc(Cl)c1`, the Potency result was “inactive”.
